The source of these data is PubChem BioAssay.

Active and inactive are the calls of the source.

For assay [1], the system named is Human papillomavirus type 1a protein E7 (residues 44-93). As to the kind of experiment: small molecules binding HPV E7 44-93 – biochemical, small-molecule microarray, residues 44-93, 635 nm fluorescence, primary screen (AID 1108).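 Further: E7 fragment applied at 1 µg/mL in TBST for 1 h at 4 C; score combines spot fluorescence with its signal to noise ratio.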 The following applies: fluorescence 635 nm, higher = more signal.
The nature of assay [2]: hepatitis C replication reporter changes, two-sided – Huh7 cells, luciferase reporter, HCV replication inhibitor project, primary screen (AID 1109).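 Further: huh7 hepatoma cells harbouring a luciferase neomycin HCV replicon reporter; luciferase luminescence as measure of HCV replicon replication; test concentration not given here.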 The following applies: Huh7 HCV replicon luciferase reporter, 48 h; higher = more signal. For orientation: A reporter such as luciferase makes a cellular process visible.
The target of assay [3] is Left-right determination factor 2 (Homo sapiens) (UniProt O00292). The assay can be described thus: small molecules binding LEFTY2 protein – biochemical, small-molecule microarray, 635 nm fluorescence scan, primary screen (AID 1110). The following applies: higher = more signal.
The target in assay [4] is Calmodulin-1 (Homo sapiens) (UniProt P0DP23). As to the kind of experiment: small molecules binding calmodulin-1 with EGTA – biochemical, small-molecule microarray, Cy5-labelled CALM1, profiling panel (AID 1111).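 Further: labelled calmodulin applied in Tris saline Tween buffer holding calcium plus EGTA and DTT.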 The following applies: Cy5-CALM1 binding fluorescence, higher = more signal.
Assay [5] has the same target. As to the kind of experiment: small molecules binding Ca-loaded calmodulin-1 – biochemical, small-molecule microarray, Cy5-labelled CALM1, plus calcium, artefact control for SMM control-protein annotation, profiling panel (AID 1112).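 Further: score merges spot fluorescence with signal to noise from triplicate slides.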 The following applies: Cy5-CALM1 binding fluorescence, higher = more signal.
Assay [6] is described as follows: probe aWnt5a binding to arrayed compounds – biochemical, biotinylated probe, 635/667 nm fluorescence, primary screen (AID 1113).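 Further: score merges 667 nm fluorescence intensity with signal-to-noise per printed feature.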 The following applies: small-molecule microarray, higher = more signal.
The nature of assay [7]: probe aShh binding to arrayed compounds – biochemical, biotinylated probe, 635/667 nm fluorescence, primary screen (AID 1114).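 Further: probe is biotin-labelled aShh protein from a stem cell growth factor screen; measures binding of labelled protein to compounds printed on the slide; score merges feature fluorescence at 667 nm with signal-to-noise.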 The following applies: small-molecule microarray, higher = more signal.
Assay [8] in a line: probe aNog binding to arrayed compounds – biochemical, biotinylated probe, 635/667 nm fluorescence, primary screen (AID 1115).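 Further: probe is biotinylated aNog protein used at 0.15 µg/mL for 1 h at 4 C; z-score combines 667 nm fluorescence of each spot with its signal to noise.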 The following applies: small-molecule microarray, higher = more signal.
Assay [9] concerns the target Torsin-1A-interacting protein 1 (Homo sapiens) (UniProt Q5JTV8). The assay can be described thus: compound microarray binding of lysate hLAP1 – cell lysate, small-molecule microarray, COS7 lysate, 635/667 nm fluorescence, primary screen (AID 1116). The following applies: 635 nm fluorescence, higher = more signal.
For assay [10], the target named is Alpha-bungarotoxin (Bungarus multicinctus) (UniProt P60615). The assay can be described thus: compounds binding labelled alpha-BTX control protein – biochemical, small-molecule microarray, Alexa647 label, 635/667 nm fluorescence, artefact control for SMM control protein annotation, profiling panel (AID 1117). The following applies: alpha-BTX-A647 binding fluorescence, higher = more signal.

For a further assay, the target named is Albumin (Bos taurus) (UniProt P02769). As to the kind of experiment: compounds binding labelled BSA control protein – biochemical, small-molecule microarray, Alexa647 label, 635/667 nm fluorescence, artefact control for SMM control protein annotation, profiling panel (AID 1118).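 Further: score merges 667 nm emission intensity and signal-to-noise per printed compound spot.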 The following applies: BSA-A647 binding, fluorescence 635 nm, higher = more signal.

The nature of assay [11]: probe aXIP binding to arrayed compounds – biochemical, NeuroSMM set, 635/667 nm fluorescence, primary screen (AID 1119).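 Further: probe is the protein aXip251-270 applied at 1 µg/mL to compound-printed slides; binding of probe to printed compounds measured as 667 nm fluorescence plus signal to noise.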 The following applies: small-molecule microarray, higher = more signal, called active from +8 up or from −8 down.
Assay [12] in a line: probe aNOTCH3 binding on compound microarray – biochemical, small-molecule microarray, 635/667 nm fluorescence, primary screen (AID 1120).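 Further: probe is a biotin-tagged antibody raised against NOTCH3 rather than NOTCH3 protein; score merges spot fluorescence near 667 nm with spot signal to noise.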 The following applies: higher = more signal.
Assay [13] is described as follows: probe aNOTCH2 binding on compound microarray – biochemical, small-molecule microarray, 635/667 nm fluorescence, primary screen (AID 1121).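 Further: score merges feature fluorescence read at 667 nm with its signal to noise.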 The following applies: higher = more signal.
The target in assay [14] is Carbonic anhydrase 2 (Homo sapiens) (UniProt P00918). The assay can be described thus: compounds binding carbonic anhydrase 2 – biochemical, small-molecule microarray, Alexa647-labelled CAII, profiling panel (AID 1122). The following applies: CAII-A647 binding fluorescence, higher = more signal.
A short description of assay [15]: COS7 lysate on small-molecule microarray, probe aHis, 635 nm (AID 1123).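 Further: z-score combines 667nm fluorescence intensity with signal-to-noise per printed compound spot.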 The following applies: COS7 cell lysate, fluorescence, higher = more signal.
A short description of assay [16]: probe aLAP1 signal on lysate-treated microarray – cell lysate, small-molecule microarray, COS7 lysate, primary screen (AID 1124).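 Further: lysate comes from COS7 cells expressing LAP1 and is applied at 0.3 µg/mL; score merges spot fluorescence near 667 nm with signal-to-noise over triplicate slides.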 The following applies: probe aLAP1, fluorescence, higher = more signal.
Another assay deals with Sam68 (KHDRBS1). The assay can be described thus: compounds binding KHDRBS1 protein – biochemical, small-molecule microarray, 635 nm fluorescence, primary screen (AID 1125).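 Further: score merges 667 nm channel intensity with signal to noise over triplicate slides.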 The following applies: higher = more signal.
For assay [17], the system named is Chordin-like protein 2 (CHRDL2). As to the kind of experiment: compounds binding chordin-like 2 – biochemical, small-molecule microarray, 635 nm fluorescence, primary screen (AID 1126).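 Further: printed compound slides probed with Chrdl2 protein at 4 µg/mL for 1 h at 4 C; score merges 667 nm emission intensity with signal to noise over three replicate slides.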 The following applies: fluorescence 635 nm, higher = more signal.
Assay [18] addresses Concanavalin-A (Canavalia ensiformis) (UniProt P02866). The assay can be described thus: compounds binding concanavalin A lectin – biochemical, small-molecule microarray, Alexa647 label, 635 nm, artefact control for SMM control protein annotation, primary screen (AID 1127).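 Further: z combines 667 nm emission intensity with signal-to-noise across three replicate slides.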 The following applies: ConA-A647 binding fluorescence, higher = more signal.

Alpha-bungarotoxin (Bungarus multicinctus), sequence (P60615 whole entry, looked up): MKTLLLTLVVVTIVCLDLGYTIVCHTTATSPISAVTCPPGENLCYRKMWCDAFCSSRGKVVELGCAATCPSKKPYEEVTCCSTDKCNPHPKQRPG
Concanavalin-A (Canavalia ensiformis), sequence (P02866 whole entry, looked up): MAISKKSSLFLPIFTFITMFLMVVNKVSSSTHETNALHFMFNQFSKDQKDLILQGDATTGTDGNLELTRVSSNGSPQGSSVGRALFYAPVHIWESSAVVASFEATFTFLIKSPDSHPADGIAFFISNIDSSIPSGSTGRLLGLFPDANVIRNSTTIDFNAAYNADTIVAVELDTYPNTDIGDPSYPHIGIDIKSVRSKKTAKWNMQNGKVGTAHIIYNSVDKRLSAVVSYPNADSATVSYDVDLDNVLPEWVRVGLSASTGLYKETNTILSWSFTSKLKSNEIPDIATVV
Left-right determination factor 2 (Homo sapiens), sequence (O00292 whole entry, looked up): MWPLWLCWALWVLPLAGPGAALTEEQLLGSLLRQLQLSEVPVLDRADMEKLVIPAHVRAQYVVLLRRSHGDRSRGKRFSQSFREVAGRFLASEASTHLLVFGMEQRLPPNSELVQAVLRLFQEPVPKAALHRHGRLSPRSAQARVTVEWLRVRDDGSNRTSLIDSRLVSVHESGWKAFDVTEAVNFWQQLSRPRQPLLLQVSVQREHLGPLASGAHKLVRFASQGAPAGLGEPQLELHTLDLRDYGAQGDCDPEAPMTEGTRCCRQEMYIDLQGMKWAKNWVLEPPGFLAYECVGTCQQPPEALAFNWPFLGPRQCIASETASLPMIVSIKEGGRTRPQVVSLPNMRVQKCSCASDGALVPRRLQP
Torsin-1A-interacting protein 1 (Homo sapiens), sequence (Q5JTV8 whole entry, looked up): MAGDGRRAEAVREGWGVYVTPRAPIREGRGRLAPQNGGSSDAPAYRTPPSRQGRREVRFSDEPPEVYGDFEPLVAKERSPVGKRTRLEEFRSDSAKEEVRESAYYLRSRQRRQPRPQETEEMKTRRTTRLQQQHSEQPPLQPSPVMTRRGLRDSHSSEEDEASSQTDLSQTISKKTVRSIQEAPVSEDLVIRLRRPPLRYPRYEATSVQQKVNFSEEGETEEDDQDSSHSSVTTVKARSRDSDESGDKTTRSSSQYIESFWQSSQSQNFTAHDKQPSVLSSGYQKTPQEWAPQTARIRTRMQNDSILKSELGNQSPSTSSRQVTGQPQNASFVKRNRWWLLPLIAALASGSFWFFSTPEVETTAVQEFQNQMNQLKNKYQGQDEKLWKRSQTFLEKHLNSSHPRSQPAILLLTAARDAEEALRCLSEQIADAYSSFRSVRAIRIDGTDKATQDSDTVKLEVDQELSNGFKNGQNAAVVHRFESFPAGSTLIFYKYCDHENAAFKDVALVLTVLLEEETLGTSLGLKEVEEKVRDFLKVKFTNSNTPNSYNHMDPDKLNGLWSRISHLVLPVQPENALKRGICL
Albumin (Bos taurus), sequence (P02769 whole entry, looked up): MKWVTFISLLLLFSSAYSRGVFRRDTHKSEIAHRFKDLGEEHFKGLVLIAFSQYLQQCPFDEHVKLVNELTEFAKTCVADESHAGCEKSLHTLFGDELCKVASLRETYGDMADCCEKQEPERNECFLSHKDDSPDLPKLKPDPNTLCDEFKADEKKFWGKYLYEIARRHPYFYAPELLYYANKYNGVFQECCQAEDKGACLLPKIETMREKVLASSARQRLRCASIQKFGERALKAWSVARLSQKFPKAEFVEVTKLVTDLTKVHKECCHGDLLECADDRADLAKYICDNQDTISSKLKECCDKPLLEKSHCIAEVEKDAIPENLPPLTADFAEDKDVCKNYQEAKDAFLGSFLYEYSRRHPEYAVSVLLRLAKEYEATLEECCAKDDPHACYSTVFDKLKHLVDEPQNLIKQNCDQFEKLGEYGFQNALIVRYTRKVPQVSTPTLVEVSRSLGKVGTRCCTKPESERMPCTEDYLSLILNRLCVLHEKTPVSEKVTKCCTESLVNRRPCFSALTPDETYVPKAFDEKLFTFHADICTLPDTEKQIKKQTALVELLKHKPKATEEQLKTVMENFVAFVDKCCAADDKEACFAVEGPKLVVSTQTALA

As for `CN1C(=O)C2C=CC(C(O)c3cccs3)N(Nc3ccccc3)C2C1=O` (stereo not given), the composite z-score in [1] is 0.548; in assay [3], 0.0032; in [4] it was 0.041; in assay [5] it was -0.591; in assay [6], 0.211; in [7], 0.265. Also, the composite z-score was 0.0924 in assay [8]; 0.558 in assay [9]; 0.336 in assay [10]; 0.95 in the assay with Albumin (Bos taurus); 0.0873 in [12]; -0.0856 in [13]. Also, the composite z-score in assay [14] was 0.831; in assay [15] it was 1.87; in [16], -0.0235; in the assay with Sam68 (KHDRBS1), 0.186; in [17], 0.0907; in assay [18], 0.442. The same molecule displayed a z-score in assay [2] of -0.304. Besides, the composite Z-score in assay [11] is -0.227 (inactive).

With `Cc1ccc(S[C@]2(C(=O)NCCN3CCOCC3)CC(=O)N(Cc3ccccc3)[C@@H]2c2ccc(CO)cc2I)cc1`, the composite z-score in assay [1] is 0.0104; in assay [3], -0.601; in assay [4], -0.318; in assay [5], -0.431; in [6] it was -0.124; in assay [7] it was -0.17. The composite z-score in [8] was 0.0323; in [9] it was -0.914; in assay [10], -1.07; with Albumin (Bos taurus), 0.285; in assay [12], -0.165; in [13] it was -0.14. Further, the composite z-score in assay [14] is 0.667; in [15], 1.43; in [16], 0.202; in the assay on Sam68 (KHDRBS1), -0.388; in assay [17], -1.59; in assay [18], -0.112. For the same molecule, the z-score in assay [2] is -3.12. Further, the composite Z-score in [11] was 0.994 (inactive).

Turning to `C=CCNC(=O)[C@H]1[C@@H]2C(=O)O[C@@H](c3ccccc3)[C@@H](c3ccccc3)N2[C@@H](c2ccc(O)cc2)[C@]12C(=O)N(C(=O)OCCOC)c1ccc(C#CCNC(N)=O)cc12`, the composite z-score was 0.863 in assay [1]; 1.01 in [3]; -0.0456 in assay [4]; 0.143 in assay [5]; 0.0077 in assay [6]; -0.0769 in [7]. The composite z-score in assay [8] is 0.0989; in assay [9] it was 0.585; in assay [10], 1.07; with Albumin (Bos taurus), -0.213; in assay [12] it was 0.0955; in assay [13], 0.0313. In addition, the composite z-score is 0.484 in assay [14]; 0.275 in assay [15]; 0.0793 in assay [16]; 1.13 in the assay with Sam68 (KHDRBS1); 0.64 in [17]; 0.932 in [18]. For the same molecule, in assay [2], the z-score was -0.767. Moreover, in assay [11], the composite Z-score is 0.384 (inactive).

For the molecule `O=C1NC(=O)C2C1C=CC(C(O)c1ccccc1)N2Nc1ccc(Cl)cc1Cl` (stereo not given), the composite z-score turned out to be 1.39 in [1]; 0.628 in assay [3]; 2.13 in [4]; 1.09 in assay [5]; 0.17 in assay [6]; 0.412 in assay [7]. Besides, the composite z-score was 1.44 in assay [8]; 1.98 in assay [9]; 1.55 in assay [10]; 0.885 with Albumin (Bos taurus); 0.405 in assay [12]; -0.0974 in assay [13]. The composite z-score in assay [14] was 0.574; in [15], 3.18; in [16], 1.23; with Sam68 (KHDRBS1), 1.33; in assay [17] it was -0.238; in assay [18], 1.1. In assay [2], this molecule came in with a z-score of -1.25. In addition, the composite Z-score in [11] is -0.199 (inactive).

Take `C[N+](C)(C)CCCCNC(=O)[C@H]1C[C@H]2C(=O)N[C@@H](Cc3ccccc3)C(=O)N2[C@H]1c1ccc(O)cc1`: the composite z-score was -0.0021 in [1]; 0.686 in [3]; -0.494 in [4]; 0.565 in assay [5]; -0.0944 in [6]; 0.442 in assay [7]. Besides, the composite z-score in assay [8] was 0.0209; in assay [9], 0.427; in [10] it was 1.56; with Albumin (Bos taurus) it was -1.16; in assay [12] it was -0.0343; in assay [13], -0.167. The composite z-score in assay [14] was 0.358; in assay [15] it was 0.396; in assay [16], 0.0021; in the assay on Sam68 (KHDRBS1), 0.247; in assay [17], 1.05; in assay [18], 0.274. In assay [2], this molecule yielded a z-score of -0.72. Besides, the composite Z-score in [11] was 0.474 (inactive).

Take `C=CCC(OC(C)=O)[C@@H]1[C@@H](N(Cc2cccc3ccccc23)C(=O)c2ccc(-c3ccccc3)cc2)c2cc(OCCCO)ccc2N1C(=O)Cc1ccc(OC)cc1` (stereo not given in full): the composite z-score in assay [1] was 0.144; in [3] it was 0.111; in assay [4], 0.617; in [5], 0.291; in [6], 0.0479; in assay [7], 0.149. In addition, the composite z-score is -0.0907 in [8]; -0.0944 in assay [9]; 0.373 in assay [10]; 0.173 with Albumin (Bos taurus); -0.0232 in assay [12]; -0.143 in assay [13]. In addition, the composite z-score in [14] is 0.0745; in assay [15], 0.0863; in assay [16] it was -0.0691; in the assay on Sam68 (KHDRBS1) it was -0.0453; in assay [17], -0.147; in assay [18] it was 0.0866. For the same molecule, the z-score in [2] was -1.36. In addition, the composite Z-score in assay [11] was -0.829 (inactive).
